Results on eight compounds are retold here after PubChem BioAssay.

Test [1] in a line: rescue of polyQ-huntingtin neuronal dysfunction in worms, whole organism, C. elegans mechanosensory neurons, N-terminal huntingtin (AID 1599). As to conditions: touch response, stronger effect = higher value.
The nature of test [2]: reducers of polyQ inclusions in PC12 cells, cell-based, NGF-treated PC12, GFPQ80 (AID 1614).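 Also: lower means fewer inclusions and 0 means no inclusions at all.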 As to conditions: PC12 NGF-treated GFP-polyQ80 inclusion reduction.
Test [3] in a line: suppressors of polyglutamine aggregation in yeast, 75Q-TubH (AID 1616). As to conditions: S. cerevisiae 75Q-TubH polyglutamine aggregation suppression; stronger effect = higher value.
The nature of test [4]: hESC survival regulators, cell-based (AID 493140).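 Also: cells exposed to compounds for four days before counting.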 As to conditions: human embryonic stem cell survival screen; stronger effect = higher value.
The nature of test [5]: growth inhibition of DIPG glioma cells, dose response, cell-based, SU-DIPG-XVII, MIPE5.0, CellTiter-Glo, qHTS (AID 1347060; cut-off not given, nearly all actives have AC50 up to about 26 µM;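 as to AC50: cells exposed to compound for 48 hours before viability readout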). As to conditions: SU-DIPG-XVII viability, CellTiter-Glo ATP luminescence. (In ATP-based viability assays light output follows the ATP content of the culture.)
Test [6] is described as follows: growth inhibition of DIPG glioma cells, dose response, cell-based, SU-DIPG-IV, MIPE4.0, CellTiter-Glo, qHTS (AID 1347063; cut-off not given, nearly all actives have AC50 up to about 30 µM;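 also: compound exposure lasted 48 hours before the viability readout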). Conditions: SU-DIPG-IV viability, CellTiter-Glo ATP luminescence.
Test [7] is described as follows: SU-DIPG-VI glioma cell viability, MIPE4.0 library, CellTiter-Glo luminescence, qHTS (AID 1347066; cut-off not given, nearly all actives have AC50 up to about 30 µM;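 also: cells exposed to compound for 48 hours before readout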). Conditions: CellTiter-Glo ATP luminescence.
A short description of test [8]: JHH-DIPG-1 glioma cell viability, MIPE5.0 library, CellTiter-Glo luminescence, qHTS (AID 1347067; cut-off not given, nearly all actives have AC50 up to about 26 µM;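 also: cells exposed to compound for 48 hours before readout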). Conditions: JHH-DIPG-1 glioma viability, CellTiter-Glo ATP luminescence.
Test [9] is described as follows: SU-DIPG-XXV glioma cell viability, MIPE5.0 library, qHTS (AID 1347068; cut-off not given, nearly all actives have IC50 up to about 30 µM).
A short description of test [10]: growth inhibition of DIPG glioma cells, dose response, cell-based, SU-DIPG-XIII, MIPE4.0, CellTiter-Glo, qHTS (AID 1347061; cut-off not given, nearly all actives have AC50 up to about 37 µM;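 also: cells exposed to compound for 48 hours before readout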). Conditions: SU-DIPG-XIII viability, CellTiter-Glo ATP luminescence.
The nature of test [11]: growth inhibition of DIPG glioma cells, dose response, cell-based, JHH-DIPG-1, MIPE4.0, CellTiter-Glo, qHTS (AID 1347062; cut-off not given, nearly all actives have AC50 up to about 27 µM;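 as to AC50: cells exposed to compound for two days before readout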). As to conditions: JHH-DIPG-1 viability, CellTiter-Glo ATP luminescence.
Test [12] is described as follows: LFS_MB_1R medulloblastoma cell growth inhibition, synergistic combos for chromothripsis tumors, cisplatin or BGB combos (AID 1671452; in the data active = inhibition above about 80%;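 also: cells exposed for 96 hours before readout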). As to conditions: LFS_MB_1R medulloblastoma cells, stronger effect = higher value.
The nature of test [13]: MDA-MB-436 breast carcinoma cell growth inhibition, synergistic combos for chromothripsis tumors, BGB or cisplatin combos (AID 1671458).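 Also: cells exposed for 96 hours; 0% = vehicle DMSO and 100% = killing by high DMSO.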 Conditions: MDA-MB-436 breast carcinoma growth inhibition, drug combinations, stronger effect = higher value.
The nature of test [14]: growth inhibition of BT084 medulloblastoma cells, cell-based, ICGC_MB145, cisplatin and BGB IC40 combos (AID 1671461; in the data active = inhibition above about 80%;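 also: cells exposed to drugs for 96 hours; 0% = vehicle DMSO and 100% = high DMSO full killing control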). Conditions: drug combinations, stronger effect = higher value.
The nature of test [15]: growth inhibition of RCMB18 medulloblastoma cells, cell-based, cisplatin and BGB IC40 combos (AID 1671462; in the data active = inhibition above about 80%;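 also: cells exposed to compound for four days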). As to conditions: stronger effect = higher value.
Test [16] in a line: growth inhibition of CRL1545 osteosarcoma cells, cell-based, cisplatin and BGB IC20 combos (AID 1671464; in the data active = inhibition above about 80%;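 also: cells exposed to compound for 96 hours before readout; 0% = vehicle DMSO and 100% = high DMSO killing control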). As to conditions: stronger effect = higher value.
Test [17] in a line: circadian clock period modulators, cell-based, LOPAC library, luminescence reporter (AID 2774).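 Also: values are relative to mean of DMSO wells on each plate.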 As to conditions: circadian reporter cells, at 7 µM, actives lie on both sides.
In test [18] the test system is Hepatitis C virus NS3 helicase. Put plainly: HCV NS3 helicase inhibitors, primary screen, biochemical, fluorescence polarization, LOPAC1280 library (AID 687035; in the data active = inhibition above about 37%). As to conditions: Purified HCV NS3 helicase, Cy5-dT15 ssDNA binding fluorescence polarization; stronger effect = higher value; concentration not given here. For orientation: Fluorescence polarisation rises when a labelled molecule tumbles more slowly, as on binding a larger partner.

A short description of test [19]: Cy5 fluorescence quenching or enhancement artefacts, artefact control for HCV NS3 helicase inhibitor project, biochemical, LOPAC1280 (AID 687037). Conditions: Cy5-DNA-NS3h complex fluorescence interference counterscreen. (In general: Counterscreens check selectivity or assay interference.)
The nature of test [20]: phospholipid biosynthesis inhibitors in animal cells, primary screen, cell-based, LOPAC library, screen 4 (AID 1347384). Conditions: phospholipid biosynthesis inhibition screen, at 10 µM.
Where [21] appears, read: measured here: combination with cisplatin, at 0.5 µM.

“And” between values parts separate entries of the source, which are not always exact repeats. Identical values can stand only once. Results filed as inconclusive are left out. For part of these data: Potency and affinity values are given separately. The source made the active and inactive calls. Unless noted, no rule for the calls is given here.

On to `NS(=O)(=O)c1cc(C2(O)NC(=O)c3ccccc32)ccc1Cl` (configuration not stated), for which, in [1], the rescue above control was -4.25. The inclusion score in test [2] turned out to be 2. In addition, in test [3], the aggregation suppression score turned out to be 1.49. The survival in [4] was 4.42 (inactive).
For the compound `COC1=CC(=O)C[C@@H](C)[C@]12Oc1c(Cl)c(OC)cc(OC)c1C2=O`, the rescue above control in [1] was -5.31. The compound further showed an inclusion score in [2] of 2. In [3], this compound had an aggregation suppression score of 1.07.
Turning to `Cc1ccc(C)c(OCCCC(C)(C)C(=O)O)c1`, the rescue above control in test [1] came to 6.5. The compound further gave an inclusion score in test [2] of 2. This compound also yielded an aggregation suppression score in [3] of -0.02. In addition, the survival in test [4] is 20.8 (inactive). Moreover, the outcome in test [5], in test [6], in [7], in [8] and in test [9] was inactive.
For `N[C@@H](C(=O)N[C@@H]1C(=O)N2C(C(=O)O)=C(Cl)CS[C@H]12)c1ccccc1`, the survival in test [4] was 9 (inactive) and 6.75 (inactive). In addition, the compound was called inactive in [10], in test [11] and in test [6].
A word on the inhibition: it is the relative decrease from the control value, in per cent. Consider `CCn1cc(C(=O)O)c(=O)c2cc(F)c(N3CCN(C)CC3)cc21`, for which the compound was called inactive in test [5], in test [11], in test [6], in [7] and in test [9]. For the same compound, the inhibition in test [12] (at 0.5 µM) was -35.2% (inactive) and -9.17% (inactive); in test [12] (measured here: combination with BGB IC40, at 0.05 µM), -12.2% and -6.93%; in test [12] (setting [21]), -66.1% and -0.499%; in test [12] (measured here: combination with cisplatin, at 5 µM), -52.8% and 11.3%; in test [13] (at 0.5 µM), -8.42% (inactive) and -1.21% (inactive); in test [13] (measured here: BGB combination, at 0.5 µM) it was -5.87% and 9.12%. Also, the inhibition in [13] (measured here: BGB combination, at 5 µM) is -7.49% and 1.82%; in test [13] (measured here: cisplatin combination, at 0.5 µM), -16.3% and -4.65%; in test [13] (measured here: cisplatin combination, at 5 µM), -9.37% and -6.1%; in test [14] (at 0.5 µM) it was -1.86% (inactive) and 3.84% (inactive); in test [14] (cisplatin combination, at 0.5 µM), -11.9% and -2.51%; in [14] (cisplatin combination, at 5 µM), -69% and 6.95%. The inhibition in test [14] (measured here: BGB IC40 combination 0.05 uM, at 0.05 µM) was -0.823% and 30.3%; in test [14] (single agent, at 5 µM), -6.24% and -12.7%; in test [15] (at 0.5 µM) it was -15.3% (inactive) and 13.4% (inactive); in [15] (cisplatin combo, at 5 µM), -13.1% and 21.2%; in test [15] (measured here: BGB IC40 combination, at 0.05 µM), 11.2% and 6.78%; in [15] (setting [21]), -34.9% and 34.7%. For the same compound, the inhibition in test [15] (single agent, at 5 µM) was -30.4% and 4.8%; in [16] (at 0.5 µM), -40.9% (inactive) and -9.39% (inactive); in test [16] (measured here: with BGB IC20 combination, at 0.5 µM), -21.3% and -8%; in test [16] (measured here: with cisplatin IC20 combination, at 0.5 µM), -50.7% and -12.6%; in [16] (single agent, at 0.05 µM), 3.45% and -1.09%; in [16] (single agent, at 5 µM), -27.1% and 1.32%.
With `Cc1onc(-c2c(Cl)cccc2Cl)c1C(=O)N[C@@H]1C(=O)N2[C@@H]1SC(C)(C)[C@@H]2C(=O)O`, the rescue above control in [1] was 8.15. In [2], this compound gave an inclusion score of 2. The same compound showed an aggregation suppression score in test [3] of 1.09. The survival in test [4] was 4 (inactive).
The AC50 is the midpoint of the concentration-response curve, whichever way the signal moves. `Nc1ncn([C@@H]2O[C@H](CO)[C@@H](O)[C@H]2O)c(=O)n1` registered a rescue above control in test [1] of 17.7. Further, in test [3], the aggregation suppression score was 1.25. Further, the period change in test [17] was 0.105 h (inactive). Further, the inhibition in [18] was -1% (inactive). Moreover, the fluorescence ratio (interference) in test [19] is 0.9 (inactive). In addition, the AC50 in [5] is 1.48 µM (active); in [11], 2.96 µM (active); in test [6], 935 nM (active); in test [8], 7.42 µM (active). Moreover, in test [20], the compound was called inactive.
Compound `CCc1nc(N)nc(N)c1-c1ccc(Cl)cc1` gave a rescue above control in test [1] of 26.6. Further, the aggregation suppression score in test [3] amounted to 0.999. The survival in test [4] is 16.9 (inactive). For the same compound, the concentration at half-maximal activity (AC50) in test [5] was 3.72 µM (active). Moreover, the call in [10], in test [6], in [7], in test [8] and in test [9] was inactive.
